Measured values from PubChem BioAssay (NCI).
This is part of a sample that, as a whole, favours compounds with a hit. Of some 83,000 tested, about 20% had one in any assay.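 Note: values are percent growth. 100 is the growth of untreated cells, values between 100 and 0 indicate rising inhibition; between -100 and 0 indicates cell death.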 A number with no mark means an inactive call. Calls of active or inactive are those of the source. The calls were made as follows: active = growth percent below 10; inactive = the rest.

How the values were obtained:
Assay in all cases: NCI-60 one-dose screen, 48 h (100 = growth as untreated, 0 = no growth, -100 = all killed)
Conditions in all cases: 10 µM unless noted
SR leukemia = tested on: SR leukemia
RPMI-8226 leukemia = tested on: RPMI-8226 leukemia
OVCAR-8 ovarian = tested on: OVCAR-8 ovarian
OVCAR-5 ovarian = tested on: OVCAR-5 ovarian
OVCAR-4 ovarian = tested on: OVCAR-4 ovarian
SK-OV-3 ovarian = tested on: SK-OV-3 ovarian
IGROV1 ovarian = tested on: IGROV1 ovarian
OVCAR-3 ovarian = tested on: OVCAR-3 ovarian
HS 578T breast = tested on: HS 578T breast
NCI/ADR-RES ovarian = tested on: NCI/ADR-RES ovarian

Row | SMILES | growth (SR leukemia) | growth (RPMI-8226 leukemia) | growth (OVCAR-8 ovarian) | growth (OVCAR-5 ovarian) | growth (OVCAR-4 ovarian) | growth (SK-OV-3 ovarian) | growth (IGROV1 ovarian) | growth (OVCAR-3 ovarian) | growth (HS 578T breast) | growth (NCI/ADR-RES ovarian)
1 | CNC(=O)c1cc(Oc2ccc(NC(=O)Nc3ccc(Cl)c(SC)c3)c(F)c2)ccn1 | 31.4% | 27.6% | 49.9% | 77.8% | 16.3% | 79.5% | 56.4% | 61.2% | 56% | 47.8%
2 | Cc1ccc(NC(=O)/C=C/c2ccccc2)c(C(N)=O)c1 | -23.3% (active) | 23.2% | 55.1% | 51.8% | 31.4% | 2.6% (active) | 91.4% | -25.8% (active) | -3.46% (active) | 24.7%
3 | Cn1cc(-c2nonc2-c2cn(C)c3ccc(F)cc23)c2ccccc21 | 31.3% | 13.5% | 28.5% | 41.5% | 41.6% | 41.5% | 24.6% | -18.9% (active) | 3.84% (active) | 4.44% (active)
4 | Nc1n[nH]c2ccc([C@@H]3Nc4ccc5[nH]ncc5c4[C@H]4C5C=CC(C5)[C@@H]34)cc12 (stereo not given in full) | 11.6% | 44.7% | 27.1% | 29.5% | 30.2% | 42.6% | 16.6% | 7.18% (active) | 3.92% (active) | -27.5% (active)
5 | COc1ccc(/C=C\c2cc(OC)c(OC)c(OC)c2)cc1OC(=O)c1cccc(Cn2cc(CCOC(=O)[C@H](N)Cc3cn(C)c4ccccc34)nn2)c1 | -0.0904% (active) | 25.9% | 23% | 41% | 20.9% | 34.7% | 16.2% | 1.65% (active) | 26.9% | 6.28% (active)
6 | CSc1ccc(-c2n[nH]nc2-c2cc3ccccc3s2)cc1 | 24.9% | 40.1% | 59.3% | 95.3% | 75.8% | 52.7% | 46.4% | 26.5% | 58.5% | 22.8%
7 | Cc1ccc(O)c(N2C(=NCc3ccco3)NS(=O)(=O)c3cnccc32)c1 | 71.3% | 65.7% | 64.5% | 92.4% | 107% | 117% | 94.2% | 96.9% | 113% | 95.2%
8 | CC(=O)c1cc2c(N)c(C(=O)Nc3cccc4ccccc34)sc2nc1C | 12.7% | 10.2% | 21.5% | 64% | 59.6% | 26.8% | 34.7% | -5.38% (active) | 38.2% | 16.3%
9 | C#Cc1cccc(NC(=O)c2ccccc2NC(=O)CCl)c1 | 62.1% [8.25 µM] | 99.5% [8.25 µM] | 60.6% [8.25 µM] | 118% [8.25 µM] | 82.3% [8.25 µM] | 95.2% [8.25 µM] | -26.1% [8.25 µM] (active) | 90.6% [8.25 µM] | 69.3% [8.25 µM] | 81.1% [8.25 µM]
10 | CCn1c(Cc2ccccc2Nc2c(Cl)cccc2Cl)nnc1SCC(=O)NN1C(=O)/C(=C/c2cc(OC)c(O)c(OC)c2)SC1=S | 21.4% | 47% | 60% | 55.5% | 74% | 23.2% | 42.9% | 7.37% (active) | 5.34% (active) | 88.6%
11 | O=C(COc1cccc(/C=C2\CSc3ccccc3C2=O)c1)Nc1nccs1 | -47% (active) | -31.2% (active) | 31% | 83.8% | 78.3% | 116% | -52.2% (active) | 24.4% | -8.26% (active) | 54.8%
12 | CCN=C1C=CC(=C(c2ccc(N)cc2)c2ccc(N(CC)CC)c(C)c2)C=C1 | -17.6% (active) | -30.8% (active) | 1.54% (active) | 18.2% | 24.2% | 6.51% (active) | 11.6% | -28.9% (active) | -24.6% (active) | 67.7%
13 | CC[N+](CC)=c1sc2c(s1)C(c1ccc(Cl)cc1)Oc1ccc(Cl)cc1-2 (stereo not given) | 14.8% | -31.4% (active) | 10.7% | 15.1% | 9.29% (active) | -6.15% (active) | 9.22% (active) | 1.97% (active) | 18.3% | 88.9%
14 | OCc1ccc(N2CCc3cccc(F)c3C2)cc1Cl | 87.6% [0.1 µM] | 71.4% [0.1 µM] | 91.4% [0.1 µM] | -11.7% [0.1 µM] (active) | 32.7% [0.1 µM] | 72.5% [0.1 µM] | 21.2% [0.1 µM] | 11.8% [0.1 µM] | 99.2% [0.1 µM] | 87% [0.1 µM]
15 | COc1ccc(-n2nc(C)c3c(Nc4ccc(NC(=O)Nc5ccc(Cl)c(C(F)(F)F)c5)cc4)ncnc32)cc1 | 20.8% | 0.105% (active) | 5.05% (active) | 4.07% (active) | 20.8% | 1.72% (active) | 18.6% | 5.65% (active) | -12% (active) | 1.32% (active)
16 | COc1ccc(C(=O)/C=C/c2cccnc2Nc2cc(OC)c(OC)c(OC)c2)cc1 | -0.688% (active) | -21.2% (active) | -0.898% (active) | 37.7% | 39.8% | 24.7% | 72% | 11.5% | 36.7% | 4.44% (active)
17 | O=C(CN1CCCCC1)Nc1ccc2oc(=O)ccc2c1 | 84.4% | 90.7% | 97.8% | 122% | 120% | 109% | 102% | 111% | 97% | 107%
18 | COC(=O)c1ccc(NC(=O)c2ccc(-c3cccc([N+](=O)[O-])c3)o2)cc1 | 114% | 102% | 103% | 109% | 92.7% | 98.1% | 91.6% | 101% | 92.2% | 99%
19 | COC(=O)c1cccc(NC(=O)c2ccc(-c3cccc(N)c3)o2)c1 | 95.8% | 78.8% | 75.7% | 107% | 101% | 105% | 100% | 107% | 92.2% | 99.7%
20 | O=C1c2cc3c(cc2-c2c1c1ccc(F)cc1c(=O)n2C[C@H](O)[C@@H](O)[C@H](O)CO)OCO3 | 0.151% (active) | -0.286% (active) | 0.0181% (active) | -29.8% (active) | 15.4% | -20.8% (active) | 17.7% | -20.3% (active) | 0.229% (active) | 4.78% (active)
21 | CC1C(/C=N/Nc2ccccc2)C(C#N)(C#N)C1(C#N)C#N (stereo not given) | 46.6% | 82% | 85.6% | 87.3% | 76.1% | 95.7% | 56.3% | 86.2% | 87.2% | 65.1%
22 | O=C1OCC2=C1C(c1ccncc1)c1cc3c(cc1N2CCO)OCO3 (stereo not given) | 122% | 103% | 98.8% | 100% | 100% | 87.3% | 101% | 105% | 87% | 104%
23 | NNCCc1ccc(NC(=O)CCCc2ccc(/C=C/C(=O)NO)cc2)cc1 | 18.2% | 37.5% | 8.02% (active) | 71.4% | 29.9% | 64.1% | 62.9% | 55.3% | 21.2% | 44.3%
24 | CCOC(=O)n1cc(-c2nonc2-c2cn(C)c3ncccc23)c2ccccc21 | 60.5% | 77.9% | 92.6% | 94.2% | 71.3% | 77.6% | 54.2% | 85.6% | 77.7% | 73.1%
25 | COc1cccc(NC(=O)c2sc3nc(C)c(C(C)=O)cc3c2N)c1 | 19% | 52.2% | 63.5% | 112% | 63.7% | 25.2% | 59.7% | 17.8% | 43.3% | 34.1%
26 | CCOC(=O)c1c(C)oc2ncnc(N3CCN(C(=O)COc4ccc(SC)cc4)CC3)c12 | 84.3% | 81.6% | 87.6% | 98.2% | 75% | 86.1% | 90.4% | 100% | 81.7% | 85.7%
